# Source: the antibiotic and cytotoxicity screens of Wong et al. (2023)
# About 3,300 (8.5%) of roughly 39,000 compounds were called active. Only a selection was taken, and actives are over-represented in it overall.
# System: HepG2
# Test: cytotoxicity call (relative viability < 0.9)
# Conditions: 10 µM
row,SMILES,cytotoxicity call
1,O=C(O)c1ccc2c(ccc3nn(-c4ccc(/C=C/c5ccc(-n6nc7ccc8cc(C(=O)O)ccc8c7n6)cc5S(=O)(=O)O)c(S(=O)(=O)O)c4)nc32)c1,inactive
2,NCc1ccc(S(=O)(=O)N2CCOCC2)cc1,inactive
3,CN(C)CCCOc1nn(Cc2ccccc2)c2ccccc12.Cl,active
4,O=C(C1=C[C@@H](c2csc3ccccc23)C[C@@H](OCc2ccc(CO)cc2)O1)N1CCN(Cc2ccccc2)CC1,inactive
5,CCOC(=O)c1c(CN2CCN(Cc3ccccc3)CC2)n(-c2ccccc2)c2cc(Br)c(OC)cc12,inactive
6,O=C(Nc1ccccc1)C1=C[C@H](c2ccc3c(c2)Cc2ccccc2-3)C[C@H](OCc2ccc(CO)cc2)O1,inactive
7,COc1cccc(C(=O)c2ccccc2)c1,inactive
8,C[C@@H]1CN([C@H](C)CO)C(=O)c2cc(NC(=O)CCC(F)(F)F)ccc2O[C@@H](C)CCCCO[C@@H]1CN(C)S(=O)(=O)c1ccc(Cl)cc1,inactive
9,Cc1noc(C)c1NC(=O)Nc1ccc2c(c1)C(=O)N([C@H](C)CO)C[C@H](C)[C@H](CN(C)C(=O)c1ccccc1)OCCCC[C@@H](C)O2,inactive
10,CCNC(=O)C[C@@H]1CC[C@H]2[C@@H](COc3ccc(NS(=O)(=O)c4ccccc4C)cc3C(=O)N2C)O1,inactive
11,C[C@@H]1CN([C@H](C)CO)C(=O)c2cc(NC(=O)NC3CCCCC3)ccc2O[C@@H](C)CCCCO[C@H]1CN(C)Cc1ccc2c(c1)OCO2,inactive
12,COc1ccc(-c2nc(N3CCOCC3)c3sc(CN(C)c4ncc(C(=O)NO)cn4)cc3n2)cn1,active
13,Cc1noc(C)c1NC(=O)Nc1ccc2c(c1)C(=O)N([C@@H](C)CO)C[C@@H](C)[C@@H](CN(C)S(C)(=O)=O)O2,inactive
14,C[C@H]1CN([C@@H](C)CO)C(=O)Cc2cc(NS(C)(=O)=O)ccc2O[C@H]1CN(C)C(=O)Nc1ccccc1,inactive
15,C[C@@H]1CN([C@H](C)CO)C(=O)c2cc(NC(=O)CCCN(C)C)ccc2O[C@H]1CN(C)S(=O)(=O)c1ccc(Cl)cc1,inactive
16,CN(C)CC(=O)N1CC(=O)N2[C@H](CO)[C@@H](c3ccc(C#Cc4cccnc4)cc3)[C@H]2C1,inactive
17,Cc1ccc([C@@H](N)c2ccncc2)cc1,inactive
18,CC(C)NC(=O)N(C)C[C@H]1OCCCC[C@@H](C)Oc2ccc(NS(C)(=O)=O)cc2C(=O)N([C@@H](C)CO)C[C@H]1C,inactive
19,Cc1noc(C)c1S(=O)(=O)Nc1ccc2c(c1)C(=O)N([C@H](C)CO)C[C@H](C)[C@@H](CN(C)Cc1ccc(Cl)c(Cl)c1)OCCCC[C@@H](C)O2,inactive
20,C[C@@H]1CN([C@H](C)CO)C(=O)c2cc(NC(=O)Nc3ccc(C(F)(F)F)cc3)ccc2O[C@@H]1CN(C)Cc1ccc(Oc2ccccc2)cc1,active
21,COc1ccc(S(=O)(=O)N2C[C@H](O)COC[C@@H]3O[C@@H](CC(=O)N[C@@H]4CCN(Cc5ccccc5)C4)CC[C@H]32)cc1,inactive
22,C[C@@H]1CCCCO[C@@H](CN(C)Cc2ccc(Cl)c(Cl)c2)[C@H](C)CN([C@H](C)CO)C(=O)c2cc(N(C)C)ccc2O1,active

row,SMILES,cytotoxicity call
1,COc1ccc(CNC(=O)C[C@H]2C[C@H]3c4cc(NC(=O)NC5CCCC5)ccc4O[C@H]3[C@H](CO)O2)cc1,inactive
2,CC1(C)OC2CC3C4CC(F)C5=CC(=O)C=CC5(C)C4C(O)CC3(C)C2(C(=O)CO)O1 (centres undefined),inactive
3,C[C@@H]1CCCCO[C@@H](CN(C)C(=O)Nc2ccccc2)[C@H](C)CN([C@H](C)CO)C(=O)c2cc(NC(=O)C3CCCCC3)ccc2O1,inactive
4,O=C(O)CCn1ccnc1,inactive
5,C[C@@H]1CN([C@H](C)CO)C(=O)c2cc(NC(=O)Nc3ccc(C(F)(F)F)cc3)ccc2O[C@@H]1CN(C)Cc1ccncc1,inactive
6,C[C@H]1CN([C@@H](C)CO)C(=O)c2cccc(NC(=O)Nc3cccc4ccccc34)c2O[C@H]1CN(C)C(=O)Nc1ccccc1,inactive
7,COc1cccc(NC(=O)N(C)C[C@H]2Oc3cc(C#CC4(O)CCCC4)ccc3S(=O)(=O)N([C@@H](C)CO)C[C@H]2C)c1,inactive
8,CN1C(=O)c2cc(NC(=O)C3CCOCC3)ccc2OC[C@@H]2O[C@@H](CC(=O)NCc3ccc4c(c3)OCO4)CC[C@H]21,inactive
9,C[C@@H]1CN([C@@H](C)CO)C(=O)c2cccc(NC(=O)c3cnccn3)c2O[C@@H]1CN(C)S(=O)(=O)c1cccs1,inactive
10,O[C@@H]1[C@@H](O)[C@H](OC/C=C/c2ccccc2)O[C@H](CO[C@@H]2OC[C@@H](O)[C@@H](O)[C@@H]2O)[C@H]1O,inactive
11,C[C@@H]1CN([C@H](C)CO)C(=O)c2cc(NC(=O)Nc3ccc(C(F)(F)F)cc3)ccc2O[C@@H](C)CCCCO[C@@H]1CN(C)Cc1ccc(C(F)(F)F)cc1,inactive
12,C[C@@H]1CN([C@H](C)CO)C(=O)c2cccc(NC(=O)Nc3ccc(C(F)(F)F)cc3)c2O[C@@H]1CN(C)C(=O)Nc1ccc2c(c1)OCO2,inactive
13,C[C@H]1CN([C@@H](C)CO)C(=O)c2cc(NS(C)(=O)=O)ccc2O[C@@H]1CN(C)C(=O)Nc1ccc(F)cc1,active
14,NC(=O)c1ccccc1C(N)=O,inactive
15,COc1c(O[C@@H]2O[C@H](CO)[C@@H](O)[C@H](O)[C@H]2O)cc2oc(-c3ccc(O)c(O)c3)c(O)c(=O)c2c1O,inactive
16,Cc1nc(CCO)cs1,inactive
17,C[C@H](CO)N1C[C@H](C)[C@H](CN(C)S(=O)(=O)c2cn(C)cn2)Oc2ccc(NC(=O)Nc3ccc4c(c3)OCO4)cc2C1=O,inactive
18,COc1cccc(S(=O)(=O)N(C)C[C@@H]2OCc3cnnn3CCCC(=O)N([C@@H](C)CO)C[C@@H]2C)c1,inactive
19,C[C@H]1CCCCO[C@@H](CN(C)Cc2ccc3c(c2)OCO3)[C@@H](C)CN([C@@H](C)CO)C(=O)c2cc(NC(=O)Nc3ccc(C(F)(F)F)cc3)ccc2O1,active
20,COCC(=O)N1C[C@@H](C)[C@H](OC)CN(C)C(=O)c2cc(NC(=O)c3ccc(F)cc3)ccc2OC[C@@H]1C,inactive
21,CSCC[C@H](NC(=O)[C@@H](N)Cc1c[nH]c2ccccc12)C(=O)N[C@@H](CC(=O)O)C(=O)N[C@@H](Cc1ccccc1)C(N)=O,inactive
22,C[C@H](CO)N1C[C@H](C)[C@@H](CN(C)Cc2ccc(Cl)c(Cl)c2)OCCCC[C@H](C)Oc2ccc(NC(=O)Nc3ccccc3)cc2C1=O,active

row,SMILES,cytotoxicity call
1,C[C@H]1CN([C@@H](C)CO)C(=O)c2cc(C#Cc3ccccc3F)cnc2O[C@@H]1CN(C)S(=O)(=O)c1ccccc1,inactive
2,COc1cccc(NC(=O)N(C)C[C@@H]2Oc3ncc(C#Cc4ccncc4)cc3C(=O)N([C@H](C)CO)C[C@@H]2C)c1,inactive
3,C[C@@H]1CCCCO[C@@H](CN(C)Cc2ccc3c(c2)OCO3)[C@H](C)CN([C@H](C)CO)C(=O)c2cc(NC(=O)Nc3cccc4ccccc34)ccc2O1,active
4,C[C@H](CO)N1C[C@H](C)[C@H](CN(C)Cc2ccc(C(F)(F)F)cc2)Oc2c(NC(=O)Nc3cccc4ccccc34)cccc2C1=O,inactive
5,CN1CCN(C(=O)C[C@H]2CC[C@@H]3[C@H](COC[C@@H](O)CN3S(=O)(=O)c3cccc(Cl)c3)O2)CC1,inactive
6,C[C@H]1CN([C@@H](C)CO)C(=O)Cc2cc(NC(=O)CCC(F)(F)F)ccc2O[C@H]1CN(C)Cc1ccc(-c2ccccc2)cc1,active
7,CC(C)NC(=O)Nc1ccc2c(c1)C(=O)N([C@@H](C)CO)C[C@@H](C)[C@H](CN(C)S(=O)(=O)c1ccccc1)O2,inactive
8,C[C@@H]1CCCCO[C@@H](CN(C)C(=O)Nc2ccc3c(c2)OCO3)[C@H](C)CN([C@H](C)CO)C(=O)c2cc(NC(=O)c3ccccc3)ccc2O1,inactive
9,Nc1ncnc2c1ncn2CCO,inactive
10,C[C@H]1CCCCO[C@@H](CN(C)Cc2ccc(C(F)(F)F)cc2)[C@@H](C)CN([C@@H](C)CO)C(=O)c2cc(NC(=O)Nc3ccccc3)ccc2O1,active
11,C[C@H](CO)N1C[C@H](C)[C@@H](CN(C)C(=O)Nc2ccc(C(F)(F)F)cc2)Oc2c(NC(=O)c3ccc(-c4nccs4)cc3)cccc2C1=O,inactive
12,Nc1ccn([C@@H]2O[C@H](CO)[C@@H](O)[C@H]2O)c(=O)n1,inactive
13,C[C@H](CO)N1C[C@H](C)[C@H](CN(C)C(=O)NC2CCCCC2)OCCCC[C@H](C)Oc2ccc(NC(=O)Nc3ccc(C(F)(F)F)cc3)cc2C1=O,active
14,CCCN(C)C[C@@H]1OCCCC[C@@H](C)Oc2ccc(NC(=O)NC3CCCCC3)cc2C(=O)N([C@H](C)CO)C[C@@H]1C,active
15,O=C(O)c1nn(Cc2ccccc2)nc1C(=O)O,active
16,CCCNC(=O)N(C)C[C@@H]1Oc2cc(-c3ccccc3F)ccc2S(=O)(=O)N([C@@H](C)CO)C[C@@H]1C,inactive
17,Cl.NC[C@H](N)C(=O)O,inactive
18,COc1ccc(OCCN2CCC(C(=O)N[C@@H](c3ccc(F)cc3)c3ccc4ccccc4n3)CC2)cc1,active
19,COc1ccc(S(=O)(=O)N(C)C[C@@H]2Oc3cc(C#CC4CC4)ccc3S(=O)(=O)N([C@H](C)CO)C[C@@H]2C)cc1,inactive
20,COc1ccc(S(=O)(=O)N(C)C[C@H]2Oc3ncc(C#CC4(O)CCCC4)cc3C(=O)N([C@@H](C)CO)C[C@H]2C)cc1,inactive
